High-throughput results as filed in PubChem.
This is a sample that favours compounds with a hit; in the whole collection about 2.4% have one here.
D2 ag-1: activates the human D2 dopamine receptor; P14416; activation, % at 2 µM; 0.53% of 340,000 active; HEK293 T-REx D2 cells, calcium flux agonist mode;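 active = activation over 3 SD above normal in the single-dose calcium agonist read, cut at about 30% in these data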; also: 0% is about no effect
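In this primary screen, compounds producing a positive calcium signal within 180 s of addition to tetracycline-induced, force-coupled HEK293 Trex D2 cells are flagged; cells are dye-loaded with a no-wash calcium kit beforehand.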
D2 PAM-1: positive allosteric modulators of human D2 dopamine receptor | HEK293 T-REx D2, calcium flux, EC20 dopamine potentiation | potentiation, % at 10 µM | 0.34% of 340,000 active | AID 485347;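 active = potentiation over 3 SD above the plate norm, cut at about 30% in these data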; also: 0% is about no effect
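Tetracycline-induced Hek293 Trex D2 cells, force-coupled to calcium, loaded with no-wash calcium dye. Compound added with 180 s kinetic read for agonism, then EC20 dopamine and a further 180 s read for potentiation.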
D2 antagonist: D2 dopamine receptor (human) antagonism; HEK293 TREx D2 cells, calcium flux, dopamine EC80; inhibition, % at 10 µM; P14416; AID 485344; 2% of 340,000 active; in the data active = inhibition above about 30%; inactive = below that, where a call was filed; also: 0% is about no effect
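Tetracycline-induced HEK293 TREx cells expressing D2 receptor forced-coupled to calcium signalling, loaded with no-wash calcium dye. Compounds added and calcium flux read 180 s, then dopamine added at EC80 and read a further 180 s.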
D2 PAM-2: human D2 receptor positive allosteric modulation; DiscoveRx D2 beta-arrestin cells, luminescence, 90 min; 100% = 57 uM dopamine signal; potentiation, % (concentration not given with the values); 0.23% of 360,000 active; in the data active = potentiation above about 50%; inconclusive = mostly about 30% to 49%
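PathHunter D2 cells, attached overnight at 37 deg C, received compound in DMSO plus dopamine at EC20 (50 nM final) for 90 min at 37 deg C. Beta-arrestin recruitment was read as luminescence after 1 h with detection reagent at ambient temperature.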
D2 ag-2: agonists of human D2 dopamine receptor (beta-arrestin) | DiscoveRx PathHunter D2 beta-arrestin, luminescence, 90 min; 100% = 57 uM dopamine signal | activation, % (no concentration beside the values) | 0.084% of 360,000 active | AID 624465; in the data active = activation above about 40%; inconclusive = between about 15% and that limit
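DiscoveRx PathHunter D2 beta-arrestin cells (2,100/well) attached overnight, then compound-stimulated 90 min at 37 C in HBSS/10 mM HEPES/0.1% Tween-20 buffer; beta-galactosidase complementation read by luminescence after 1 h at ambient temperature. Dopamine 57 uM final (EC100) as control.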
D3 ag: activates human D3 dopamine receptor beta-arrestin recruitment. shares compounds with D2 ag-1. DiscoveRx D3 beta-arrestin cells, luminescence, 90 min. Potency, µM (titrated, usually from 76.9 µM), inactives show top-dose activation, actives largely listed as activators. 4% of 2,300 active;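 also: potency is read from the fitted curve at half-maximal effect; 100% = dopamine control response; nearly all actives have a fitted effect of over 70% in size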
Target sequence (P35462 whole entry, looked up): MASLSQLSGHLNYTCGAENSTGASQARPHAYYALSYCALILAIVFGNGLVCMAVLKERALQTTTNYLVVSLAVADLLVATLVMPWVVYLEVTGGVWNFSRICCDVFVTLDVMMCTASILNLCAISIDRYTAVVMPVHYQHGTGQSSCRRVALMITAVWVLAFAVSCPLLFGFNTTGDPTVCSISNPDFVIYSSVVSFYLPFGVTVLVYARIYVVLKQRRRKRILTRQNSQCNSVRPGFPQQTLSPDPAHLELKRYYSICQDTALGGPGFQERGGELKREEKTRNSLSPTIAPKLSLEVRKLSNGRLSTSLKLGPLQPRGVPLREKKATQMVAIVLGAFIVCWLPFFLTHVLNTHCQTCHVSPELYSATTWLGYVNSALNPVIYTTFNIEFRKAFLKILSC
D2 ag-3: activates human D2 dopamine receptor in D3 counterscreen; shares compounds with D2 ag-1; 5.9% of 2,300 active; Potency, µM (titrated, usually from 76.9 µM), for the others: at the top dose activation, most hits filed as activators; DiscoveRx PathHunter D2 beta-arrestin, luminescence, 90 min; response scale: percent relative to full dopamine signal; also: potency is read from the fitted curve at half-maximal effect; % of control where 0% means no effect; nearly all actives have a fitted effect of over 70% in size
Active calls of the source: *; u = inconclusive; x = not tested or not shown; ! = not confirmed by another sample. Unless noted, calls follow the shape of the dose curve; as a rule, active = well fitted activation curve with a large enough effect; inconclusive = small, poorly fitted or top-dose-only effect; inactive = flat fitted curve, though single readings scatter.

SMILES	D2 ag-1	D2 PAM-1	D2 antagonist	D2 PAM-2	D2 ag-2	D3 ag	D2 ag-3
Cc1ccc(Oc2nc3ccccn3c(=O)c2/C=C(\C#N)c2nc3ccccc3s2)c(C)c1	1	-1	x	x	x	x	x
O=c1[nH]c(CN2CCN(c3ccccc3)CC2)nc2scc(-c3ccccc3)c12	8	4	32*	-10	-5	u	24%
Cc1cccc(OCCCC(=O)NNC(=O)CCN2CCN(c3ccccc3)CC2)c1	59*	-24	9	-33	-1	u	29%
O=C(Cn1c(=O)n(-c2ccccc2)c(=O)c2sc3ccccc3c21)NC1CCCC1	-1	-1	x	x	x	x	x
O=C(NC1CCCCC1)c1cc(C2CC2)nn1-c1ccccc1	x	x	x	2	14	3%	11%
COc1ccc(-c2cc(C(=O)NC3CCCC3)c3ccccc3n2)cc1OC	x	x	x	0	-2	x	x
Cc1c(NC2=C(Cl)C(=O)N(c3ccccc3Cl)C2=O)c(=O)n(-c2ccccc2)n1C	44*	-19	-4	-6	0	-5%	-4%
Cc1oc2ncnc(N3CCCCC3)c2c1C(=O)NCC1CCN(Cc2cccc(F)c2)CC1	-1	3	x	x	x	x	x
COc1cccc(CNC(=O)CCC2CCCN(C(=O)c3cc(C4CC4)[nH]n3)C2)c1 (stereo not given)	0	14	63*	2	0	-2%	0%
OC(COC(c1ccccc1)c1ccccc1)CN1CCN(c2ccccn2)CC1 (stereo not given)	77*	-19	78*	-15	13	4.5µM*	u
CCN(CC)Cc1nc2c(c(=O)[nH]1)C1(CCCCC1)Cc1ccccc1-2	1	-4	-3	-15	0	x	x
O=C(CCN1CCN(c2ccccc2F)CC1)Nc1ccc(F)cc1	14	-16	88*	-75	3	u	7%
O=C(c1ccc(C(F)(F)F)cc1)C1CCCN(C(=O)Cn2cncn2)C1 (stereo not given)	0	-4	20	-13	-4	-8%	0%
CC(C)(O)C#Cc1ccc(CN2CCN(C3CCCCC3)C(CCO)C2)cc1 (stereo not given)	0	0	6	-2	2	x	x
FCCCOc1ccc(CN2CCN(c3ccccc3F)CC2)cc1	x	-23	x	-7	8	u	u
CCC1(c2ccccc2)NC(=O)N(CC(=O)NNC(=O)CCN2CCN(c3ccccc3)CC2)C1=O (stereo not given)	68*	-41	89*	-10	12	11%	21%
CC(=O)CC(C)(C)Nc1nc2cc([N+](=O)[O-])ccc2o1	0	-15	-8	-12	-4	x	x
OC(COCC1COc2ccccc2O1)CN1CCN(c2ccccn2)CC1 (stereo not given)	77*	-23	83*	25	45*!	u	u
Cc1ccc(CNC(=O)CSc2ncc3c(n2)-c2ccc(Cl)cc2N(Cc2ccccc2)S3(=O)=O)cc1	x	13	x	x	x	x	x
Oc1c(C(c2ccccc2)N2CCC(O)CC2)sc2nc(-c3ccco3)nn12 (stereo not given)	0	1	x	x	x	x	x
COc1ccc(S(=O)(=O)NCCS(=O)(=O)N2CCN(c3ccccc3)CC2)cc1OC	2	8	x	x	x	x	x
COc1ccc(C2(CCN)CC(C)N(C)CC2C)cc1 (stereo not given)	31*	-17	23	-14	0	-4%	3%
CC(NC(=O)CCCC1=NS(=O)(=O)c2ccccc2N1)c1ccccc1 (stereo not given)	10	12	x	x	x	x	x
CCOc1ccccc1NC(=O)C(=O)NCCc1sc2nc(-c3ccc(OC)cc3)nn2c1C	1	8	x	x	x	x	x
O=C1CC(=C2c3ccccc3-c3ccccc32)C(=O)N1CCCCN1CCN(c2ccccc2)CC1	73*	-16	44*	-13	13	8%	23%
SMILES	D2 ag-1	D2 PAM-1	D2 antagonist	D2 PAM-2	D2 ag-2	D3 ag	D2 ag-3
CCc1cc(C(=O)NNC(=O)CCN2CCN(c3ccccc3)CC2)sc1C	80*	-15	66*	-22	4	u	u
COc1ccccc1NC(=O)N1CCN(c2ccccn2)CC1	37*	-10	-30	4	-4	5%	0%
COc1ccc(-c2nn(CC(=O)Nc3ccc(Cl)c(Cl)c3)c(=O)c3ccccc23)cc1	54*	6	29	-1	-4	-8%	-4%
CC(=O)c1ccc(OCC(O)CN2CCN(c3ccccn3)CC2)cc1 (stereo not given)	83*	-20	88*	94*	47*	u	4µM*
CCOc1ccc(S(=O)(=O)c2cc3cccc(OCC)c3oc2=O)cc1	-2	-4	x	x	x	x	x
Cc1ccc(SCCNC(=S)Nc2ccc(C)cc2C)cc1	27	-15	2	1	-2	-10%	-2%
CC(C)OCCCn1c(SCc2cccc(Br)c2)nc2c(sc3ccccc32)c1=O	x	7	x	x	x	x	x
Cc1cccc(N/C=C/C(=O)c2cccs2)c1C	-1	-3	4	-24	-4	x	x
O=C(O)C(Cc1ccccc1)N1C(=O)c2ccccc2C1=O (stereo not given)	1	-16	14	4	-3	x	x
CC(C)NC(=O)c1ccc(C2SCC(=O)N2Cc2ccccc2)cc1 (stereo not given)	0	8	50*	0	2	x	x
COc1ccc(NC(=O)CSC2=Nc3ccccc3C3=NC(CCC(=O)NCCc4ccccc4)C(=O)N23)c(OC)c1 (stereo not given)	x	1	x	x	x	x	x
S=C(Nc1ccc(Br)cc1Cl)N1CCN(c2ccccn2)CC1	57*	-13	-6	-16	2	5%	27%
Cc1ccccc1NC(=O)CN1CCN(C(=O)c2ccco2)CC1	44*	-11	-15	4	11	-6%	22%
Cc1ccc2nc(CSc3nnc(-c4ccncc4)n3C)cc(=O)n2c1	0	-4	71*	18	-2	x	x
COC(=O)c1cc(NS(=O)(=O)c2cc(Br)cc3c2N(C(C)=O)CC3)cc(C(=O)OC)c1	-1	21	x	x	x	x	x
Cc1nnc(SCc2ccc(Cl)cc2)c2cc3occc3n12	x	2	x	x	x	x	x
